# Bioassay records from PubChem BioAssay.
# GSH bead fluor = GSH bead compound fluorescence profile; GSH beads flow cytometry, compound fluorescence 488/530 nm; active compounds read high; fluorescence (KMESF) at 10 µM; 190,000 tested, 0.25% active; AID 1776; in the data active = fluorescence above about 89;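 also: glutathione beads carrying GST-tagged Bcl family fusion proteins plus one bare bead set; values are compound well signal with DMSO vehicle wells as background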
# RGS16-Gao = RGS16-Galphao interaction regulator (human); O15492+P09471; 220,000 tested, 0.38% active; bead-based flow cytometry RGS16-Galphao binding, fluorescence; actives lie on both sides; binding response (% of control), % at 10 µM; call rule not given here;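 also: Galphao activated by GDP with aluminum fluoride before binding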
# RGS8-Gao = modulates binding of RGS8 to human Galphao; 220,000 tested, 0.34% active; AID 1423; response (percent of control binding), % at 10 µM; P09471; multiplexed bead flow cytometry; actives lie on both sides; in the data active = response below about 60% or above about 140%; inactive = in between;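 also: Galphao activated as the GDP aluminium fluoride complex binding bead-coupled RGS8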
# Target sequence (P09471 whole entry, looked up): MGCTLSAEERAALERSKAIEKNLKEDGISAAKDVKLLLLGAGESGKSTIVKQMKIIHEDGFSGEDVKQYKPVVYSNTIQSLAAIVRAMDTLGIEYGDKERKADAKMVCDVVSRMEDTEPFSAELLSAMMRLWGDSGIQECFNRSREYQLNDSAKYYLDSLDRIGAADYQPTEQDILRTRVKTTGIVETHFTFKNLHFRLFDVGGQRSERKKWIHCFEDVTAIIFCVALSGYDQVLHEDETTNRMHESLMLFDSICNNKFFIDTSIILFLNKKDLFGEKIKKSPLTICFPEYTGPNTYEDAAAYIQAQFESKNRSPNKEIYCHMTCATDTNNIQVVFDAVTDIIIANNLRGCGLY
# RGS7-Gao reg = regulators of human RGS7-Galphao interaction. Multiplexed bead flow cytometry, RGS7-Galphao binding; actives lie on both sides. AID 1439. 220,000 tested, 0.35% active. binding response (% of control), % at 10 µM; in the data active = binding response below about 49% or above about 150%; inconclusive = no clear call, values can overlap the other calls; inactive = in between;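 also: fluorescent Galphao held in activated GDP-AlF4 state binding bead-coupled RGS7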
# RGS4-Gao reg = human RGS4-Galphao interaction regulation. 220,000 tested, 0.33% active. Multiplexed bead flow cytometry, RGS4-Galphao binding; actives lie on both sides. binding response (% of control), % at 10 µM. P09471; in the data active = binding response below about 49% or above about 150%; inactive = in between;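 also: fluorescent Galphao activated with aluminum fluoride binding bead-coupled RGS4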
# Avidin bead fluor = avidin bead compound fluorescence profile; Avidin beads, compound fluorescence 488/530 nm, flow cytometry; active compounds read high; fluorescence (KMESF) at 10 µM; 220,000 tested, 0.38% active; AID 1775; in the data active = fluorescence above about 47
# * = called active by the depositor; ? = inconclusive; . = no result shown. An excerpt weighted towards active compounds, which were near 1.2% of everything screened.
SMILES,GSH bead fluor,RGS16-Gao,RGS8-Gao,RGS7-Gao reg,RGS4-Gao reg,Avidin bead fluor
CC(C)c1ccc(NC(=O)COC(=O)C2=COCCO2)cc1,19,186.6,121.2,108.3,112.1,6
Clc1ccc(-c2c(C3=NCCCN3)nnn2-c2ccc(Cl)cc2)cc1,.,100.9,101.9,?,103.3,5
COc1ccc(/C=N/n2c(N)c(S(=O)(=O)c3cccs3)c3nc4ccccc4nc32)cc1OC,16,95.4,91.0,96.6,89.3,47*
Cc1sc2ncn(CC(=O)NCCCC(=O)N3CCN(c4ncccn4)CC3)c(=O)c2c1C,5,135.9,102.1,135.2,116.9,52*
Cc1cc2cc(CN(C(=O)C3CC3)C3CCCC3)c3nnnn3c2cc1C,40,102.3,97.9,137.4,102.5,61*
C/C(=N\NC(=O)Cc1cccn1C)c1cccc2ccccc12,16,76.4,77.5,76.5,90.6,5
O=C(NCc1ccccn1)C(C(=O)c1ccc(F)cc1)n1ccccc1=O (stereo not drawn),18,101.3,101.5,110.5,104.3,56*
N#Cc1ccccc1S(=O)(=O)N1CCN(c2cnccn2)CC1,20,101.3,101.8,96.8,100.4,8
Cc1nnc(N(Cc2ccco2)C(=O)c2ccc(C#N)cc2)s1,110*,96.0,100.9,98.8,99.1,7
O=C(O)c1ccccc1S(=O)(=O)NCC(O)COC1CCCCC1 (stereo not drawn),30,102.4,101.8,100.4,101.4,15
O=[N+]([O-])c1ccc(/C=N/Nc2nc(N3CCOCC3)nc(N3CCOCC3)n2)cc1,24,105.2,101.1,99.5,101.7,10
Cc1cccc(NC(=O)COn2nnc3ccc(S(C)(=O)=O)cc32)c1,17,113.9,107.6,103.2,105.7,11
O=C(Cn1cccc1C(=O)c1ccccc1)NCc1ccc(Cl)cc1,20,102.6,100.1,99.5,101.1,11
CC(=O)Nc1ccc(NC(=O)c2cccc3c2-c2ccccc2C3=O)cc1,8,115.1,107.5,140.3,109.4,99*
COc1ccc(C2CC(c3ccccc3)=NN2C(=S)Nc2ccccc2)cc1 (stereo not drawn),9,103.5,101.6,109.1,104.3,25
COc1ccc(CNC(=O)c2cnn3c(C(F)F)cc(C)nc23)cc1,11,87.5,94.8,131.7,103.3,94*
CC1CCN(C(c2ccc(N(C)C)cc2)c2nnnn2Cc2ccc(F)cc2)CC1 (stereo not drawn),251*,102.0,106.0,98.9,102.8,7
Cc1ccc(C)n1-n1c(C)nc2scc(-c3ccccc3)c2c1=O,17,106.3,100.3,138.6,109.4,86*
CCOC(=O)c1cnn2c1[nH]c(=O)c1ccccc12,49,109.9,101.5,123.8,109.6,96*
C=CCn1c(O)c(N=NC(=O)OCC)c2ccccc21,10,107.0,102.4,101.1,100.4,5
COc1cccc(C(=O)c2c[nH]c(C(=O)NCc3ccco3)c2)c1,39,105,100,103,105,5
CC(C)NC(=O)COC(=O)c1ccc(Oc2ccccc2)cc1,265*,109.1,108.5,104.4,104.1,9
CCOc1ccc2nc(NC(=O)c3cccc(-c4cc5ccccc5oc4=O)c3)sc2c1,13,145.3,105.1,106.2,115.1,74*
COc1ccc(CN2CCN(c3ccc(F)cc3)CC2)c(OC)c1OC,8,108.3,102.3,138.5,117.3,67*
O=C(COC(=O)c1cccc(S(=O)(=O)N2CCc3ccccc3C2)c1)NCc1ccco1,256*,56.6,93.0,89.0,82.7,5
Cc1ccc2c(CSc3nnc(C4CC4)n3N)cc(=O)oc2c1,262*,101.9,99.2,100.5,100.6,9
CCC(=O)N1CCC2(CC1)Oc1ccc(Cl)cc1C(=O)C21CC(c2ccc(Cl)cc2)=NO1 (stereo not drawn),.,97.9,98.6,?,103.1,13
CCCCN1C(=O)N(C)C2C1N(C)C(=O)N2CCCC (stereo not drawn),130*,123.8,106.4,103.0,104.7,5
Cc1nn(-c2ccccc2)c(N2CCCC2)c1/C=N/NC(=O)c1ccccc1O,14,117.6,105.7,107.5,111.5,11
COc1ccc2nc(SCC(=O)Nc3ccccc3C#N)[nH]c2c1,20,97.1,101.6,97.3,101.4,6
